Results as given in the supplement of paper PMC6555819.

These sequences were tested on VDR:RXRa (NR concentration 270 nM, RXRa partner concentration 90 nM) (assay: PBM binding z-score (relative to random genomic background probes); higher = stronger binding; sequences stand for … in GC…GCGATTGACAGCGTAGAATGAAGG).
Protocol: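 Protein-binding microarray (Agilent 4x180K custom design, double-stranded 60-nt probes: 5' GC cap, 34-nt variable region, 24-nt constant primer region; full probe sequence given). Purified or IVT nuclear receptor:RXRα heterodimers (3:1 NR:RXRα, mostly 270:90 nM) or homodimers were incubated for 1 h in PBS with 2% milk and no ligand, then detected with Alexa488 antibodies. Fluorescence from o1-orientation probes (~5 replicates averaged) was converted to z-scores against 500 random hg19 background probes. Variable regions are seed direct-repeat (DR0–DR5) sites, all their single-nucleotide variants and half-site ablations.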

Sequence	PBM binding z-score
TCGAGTAGGTTACGGGCATTCAGAATGGCGTCGA	-0.46
ATACCAAGGTGATCGTGAGCTCGTTGATACTAAC	-0.0163
ACTAGCAGGCCAAGTTTGGGTCACTCATACAAAG	0.68
CCTATTAGTTGACCATAAGGGCAGCCGAAGCTCG	0.304
CCTTATGGGTCACGAGGTTATAGCACGACGAGCG	4.4
CCAACTAGGTCAAGAGGTCAAAGTCCGCTTCCCG	6.1
AGAATGAGGTTATTAAGATCACGGAATTGCGGTC	3.68
CGACCTAGGTCAGAACAGGACAGTGAAGGATGAT	1.05
CAAACTAGGTCACCGGAAGGTCAAAGTGCGCATG	6.18
CAGCCTAGGTAAGGGCCAGTATAGGAGGAACGTT	-0.84
CGTCCAAGTTCATAGGAGGTCAGTGAAGACAGAT	5.91
TCATATAGTTAAACAGGTGAAAGTCCGTAAGTTA	1.21
TCATATAGGTAATCCAGGTGAAAGTCGGCATCTA	1.1
TCTTGTAGATCAACATGAGGTTAAGAAAGATCGA	1.1
TCTTGTAGATCCGCAGGTTAAGAAAGCTGGCCAA	0.237
TCTATTAGTTGAAGGGCAGCCGACGAGTCCGTTT	0.97
CGTCAAAGTTCATCTAAGGTAACGTAAAGCACGC	5.24
CCTACTGGGGCAAGGTTACCATAACGCACAGCCA	0.252
ATACCAAGGTGATCGTGAGGTCATTGATACTAAC	5.31
TCTTGTAGATCACGCAGGTTAAGAAAGCCTGAGT	0.662

Sequence	PBM binding z-score
ATATGTAGGTTACATCCGGGTCATTAAGGCTATG	4.54
CTACCAAGGTGAACAAGGCCGTTGATTACTATTC	3.58
GCAGACAGGTGAAACGCGGGTAACTCAGGGTGGC	-0.339
ATCGAAAGGTCGAAGATGAGTATACCCACCCGAA	2.36
AGAATGAGGTTTTTAAGATCAGGGAATTGCGGTC	-0.0674
GGAACGAGGGCAAGTTGATAGGAGAGTTTGATGG	0.886
CGTCCAAGGTCAGCAGGCCAGTGAAAGCGACGTG	2.58
CGAACTAGGTCAAGGGCAGTGAATCTCCGCACGC	1.4
CCTACTGGGCCACGAAAGGTCATTGAATCAGTGA	4.14
AGAATGAGGTTATACGTGGATCAGGGAAGAAAGT	1.56
TAGCCTAGGTCATTGGGTCAGTATAGTACGCATC	4.26
GCAGACAGGCGAAACGCAGGTAACTCAGGGTGGC	-0.853
ACTTTTAGTTGAGACGAGGGCAACCGATAGGTTG	0.832
TCTAGCAGGCCAGAGGGTCACTAAAGAGGTACGG	1.24
CCTACTGGGCCAAAGGTCATTGAATCCAATGCTC	4.86
CCGACTGGGGCAAGATTACCATAACGCACAGCCA	-0.621
TAGCCTAGGTCATTGGGCCGGTATAGTACGCATC	2.11
GCGACTGGTGCAAAGCAGGTTACCATAAGGTTGG	-0.134
TATACAGGGACAAAGGCCAGAGTACGAATGTCGA	0.123
CCTACTGGGACACGAAAGGTCATTGATTCAGTGA	4.06
